Our source for the growth values is PubChem BioAssay (NCI).

The structures appear in SMILES notation. The panel holds about 83,000 compounds, 20% with a hit somewhere; the sample as a whole holds those more often.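 48-hour exposure, single concentration, 96-well plates; percent growth endpoint where 0 means no net growth. Active: below 10.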 Unmarked numbers belong to inactive results. Activity calls are given as the source filed them.

What all share (assay): NCI-60 one-dose screen, 48 h (100 = growth as untreated, 0 = no growth, -100 = all killed)
What all share (details): 10 µM unless noted

Experiment [1] has as its system T-47D breast.
The subject of experiment [2] is BT-549 breast.
For experiment [3], the system named is MDA-MB-435 melanoma.
Experiment [4] has as its system SW-620 colon.
Experiment [5] deals with MCF7 breast.
Experiment [6] deals with HCT-116 colon.
Experiment [7] concerns HCC-2998 colon.
Experiment [8] concerns KM12 colon.

With `COc1cc2nc3cc([N+](=O)[O-])ccc3c(NCCCNCCO)c2cc1OC`, the growth in experiment [1] was -30.1% (active); in experiment [2], -73.4% (active); in experiment [3], -100% (active); in experiment [4], -25% (active); in experiment [5], -28.5% (active); in experiment [6], -33.7% (active). In addition, the growth in experiment [7] is -47.9% (active); in experiment [8], -33.6% (active).

Consider `CN1CCN(Cc2ccc(NC(=O)c3cncc(C#Cc4c(N)ncc5c(F)cccc45)c3)cc2C(F)(F)F)CC1`, for which the growth in experiment [1] is -25.2% (active); in experiment [2], 12.5%; in experiment [3] it was -83% (active); in experiment [4], -51.9% (active); in experiment [5], -67.3% (active); in experiment [6], -89.1% (active). In addition, the growth in experiment [7] was -11.9% (active); in experiment [8] it was -72.9% (active).

As for `COc1cccc(C(=O)Nc2cccc(NC(=O)c3ccccn3)c2)c1`, the growth in experiment [1] was 87.4%; in experiment [2], 91.3%; in experiment [3], 93.2%; in experiment [4], 109%; in experiment [5] it was 83%; in experiment [6], 94%. Moreover, the growth in experiment [7] was 83.2%; in experiment [8], 99.6%.

Take `CCn1c2ccccc2c2cc(C(O)c3cccc4ncccc34)ccc21` (stereo not given): the growth in experiment [1] was 59%; in experiment [2], -8.94% (active); in experiment [3] it was 0.201% (active); in experiment [4], 26.8%; in experiment [5] it was 15.5%; in experiment [6] it was 0.739% (active). Further, the results for the growth in experiment [7] and in experiment [8] were -32.5% (active) and 8.55% (active), respectively.

Turning to `[2H]C([2H])([2H])Oc1ccc(/C=C/C(=O)/C=C(/C=C/c2ccc(OC([2H])([2H])[2H])c(OC([2H])([2H])[2H])c2OC([2H])([2H])[2H])OB(F)F)c(OC([2H])([2H])[2H])c1OC([2H])([2H])[2H]`, the growth in experiment [1] was 51.7%; in experiment [2] it was 78.6%; in experiment [3], 26.7%; in experiment [4], 18.4%; in experiment [5], 28.2%; in experiment [6], 6.6% (active). Also, the growth in experiment [7] is 120%; in experiment [8], 81.3%.

With `COc1ccccc1-c1nc2ccc3[nH]ncc3c2c2c1CCCC2`, the growth in experiment [1] was 74.2%; in experiment [2], 77.1%; in experiment [3] it was 64.4%; in experiment [4], 82.6%; in experiment [5] it was 68.7%; in experiment [6], 64.9%. Moreover, the growth in experiment [7] is 113%; in experiment [8], 31%.

On to `CCCCCCCC/C=C\CCCCCCCCOc1ccc(CC(=O)NCC[N+]2(C)CCCC2)cc1`, for which the growth in experiment [1] was 77.2%; in experiment [2], 73.6%; in experiment [3], 77.2%; in experiment [4], 54.5%; in experiment [5] it was 57.1%; in experiment [6], 53.2%. Further, the growth in experiment [7] was 37.2%; in experiment [8], 27.5%.

`CCCn1cnc2c(c1=N)C(c1ccc(Cl)cc1)c1sc3c(F)cccc3c1O2` (stereo not given): the growth in experiment [1] is 64.6%; in experiment [2], 105%; in experiment [3], 77.7%; in experiment [4], 55.5%; in experiment [5], 32.3%; in experiment [6], 57.8%. Besides, the growth was -20% (active) in experiment [7] and 66.6% in experiment [8].

On to `O=C(COc1ccc(/C=C2\Oc3ccccc3C2=O)cc1)Nc1nccs1`, for which the growth in experiment [1] was 115%; in experiment [2] it was 115%; in experiment [3], 69.4%; in experiment [4], 110%; in experiment [5], 75.6%; in experiment [6], 94.5%. The values for the growth in experiment [7] and in experiment [8] were 97.7% and 69.7%, respectively.

Turning to `CCCCCCCCNC(=O)[C@@H](N)CSCOC(C)=O`, the growth in experiment [1] was 96.1%; in experiment [2], 111%; in experiment [3] it was 19.1%; in experiment [4], 84.6%; in experiment [5] it was 108%; in experiment [6], 92.7%. For the same compound, the values for the growth in experiment [7] and in experiment [8] were 101% and 38.1%, respectively.

Turning to `C=CN(C(=O)N1CCN(c2cc3c(cc2F)c(=O)c(C(=O)O)cn3C2CC2)CC1)c1nc(-c2ccc(C)cc2)cs1`, the growth was 36.3% in experiment [1]; 11.9% in experiment [2]; 22.1% in experiment [3]; 20.8% in experiment [4]; 7.94% (active) in experiment [5]; 10.9% in experiment [6]. Further, the growth is 39% in experiment [7] and 21.9% in experiment [8].

`CN1CCN(CC(=O)N(C)c2ccc(N=C(c3ccccc3)c3c(O)[nH]c4ccc([N+](=O)[O-])cc34)cc2)CC1`: the growth in experiment [1] is 89.7%; in experiment [2] it was 64.4%; in experiment [3], 23.5%; in experiment [4], 48.4%; in experiment [5], 21.9%; in experiment [6], 24%. The growth was 78.7% in experiment [7] and 13.1% in experiment [8].

With `CCCC1Cc2cc(-n3nc(C)c4c3CC(C)(C)CC4=O)cc(NC3CCC(O)CC3)c2C(=O)N1` (stereo not given), the growth in experiment [1] is 46.9%; in experiment [2] it was 68.4%; in experiment [3], 26.8%; in experiment [4] it was 20.4%; in experiment [5], 36.5%; in experiment [6], 15.4%. Also, the growth was 34.2% in experiment [7] and 15.5% in experiment [8].

Take `O=C(Nc1ccc(Oc2cccc(F)c2)c(Cl)c1)c1cnccn1`: the growth in experiment [1] was 38.3%; in experiment [2] it was 59.9%; in experiment [3], -21.2% (active); in experiment [4] it was 22.7%; in experiment [5], 17.5%; in experiment [6], 32%. Further, the growth in experiment [7] is 56.2%; in experiment [8], 30.3%.

For `COc1cccc2cc(N(C)c3nc(C)nc4c3CCC4)ccc12`, the growth is 50.7% in experiment [1]; 1.76% (active) in experiment [2]; -3.22% (active) in experiment [3]; 19.7% in experiment [4]; 15.1% in experiment [5]; -14.2% (active) in experiment [6]. Also, the growth was 17.5% in experiment [7] and 0.0953% (active) in experiment [8].

`COc1ccc(/C=N/NC(=O)Cn2nnc3ccccc32)cc1`: the growth was 92.1% in experiment [1]; 107% in experiment [2]; 98.2% in experiment [3]; 92.9% in experiment [4]; 86.4% in experiment [5]; 93.7% in experiment [6]. Besides, the growth in experiment [7] was 116%; in experiment [8], 90.7%.

Take `CC1OC(C(=O)N2CCN(CCO)CC2)CC1COC1CCCCC1` (stereo not given): the growth in experiment [1] is 94.6% [50 µM]; in experiment [2], 90.2% [50 µM]; in experiment [3], 103% [50 µM]; in experiment [4], 101% [50 µM]; in experiment [5], 103% [50 µM]; in experiment [6], 97% [50 µM]. In addition, the values for the growth in experiment [7] and in experiment [8] were 109% [50 µM] and 101% [50 µM], respectively.

`COc1ccc(Cn2cc(C(=O)N=Nc3c(O)[nH]c4ccc(Br)cc34)nn2)cc1`: the growth is 106% in experiment [1]; 111% in experiment [2]; 101% in experiment [3]; 107% in experiment [4]; 86.3% in experiment [5]; 77% in experiment [6]. Also, the figures for the growth in experiment [7] and in experiment [8] were 98.5% and 104%, respectively.

For `C#CCOc1cccc(Nc2ncnc3c(NC(=O)CCl)cccc23)c1`, the growth in experiment [1] is -31.4% (active); in experiment [2], 23%; in experiment [3], 26.4%; in experiment [4], 1.15% (active); in experiment [5], 10.9%; in experiment [6], 2.88% (active). Also, the growth in experiment [7] is 91.8%; in experiment [8] it was 28.6%.

As to `Cc1c(N2CCCCC2)[nH]c2ccccc12`, the growth in experiment [1] is 110%; in experiment [2] it was 121%; in experiment [3], 103%; in experiment [4] it was 100%; in experiment [5], 111%; in experiment [6] it was 105%. Also, the growth in experiment [7] and in experiment [8] was 113% in each case.

On to `COC(=O)c1nc(-c2ccc(C)cc2)oc1N1CCOCC1`, for which the growth in experiment [1] was 87.3%; in experiment [2], 87.1%; in experiment [3] it was 103%; in experiment [4], 99.7%; in experiment [5], 83%; in experiment [6], 97.8%. Further, the growth in experiment [7] and in experiment [8] was 104% each time.

In the case of `CCCCCN(CCCCC)CC(O)c1c(Cl)ccc2ccccc12` (stereo not given), the growth was 69% in experiment [1]; 105% in experiment [2]; 84.2% in experiment [3]; 46.1% in experiment [4]; 72.2% in experiment [5]; 37.2% in experiment [6]. Besides, the growth was 70.8% in experiment [7] and 75.9% in experiment [8].

`CCOC(=O)C1=CCC(n2cc(F)c(=O)[nH]c2=O)O1` (stereo not given): the growth in experiment [1] is 98.5%; in experiment [2] it was 107%; in experiment [3], 110%; in experiment [4], 89.9%; in experiment [5], 93.1%; in experiment [6] it was 96.7%. For the same compound, the growth in experiment [7] was 103%; in experiment [8], 88.3%.

Consider `N#CC1=C(N)Oc2c(ccc3ccccc23)C1c1cc2ccccc2n2nnnc12` (stereo not given), for which the growth in experiment [1] was 25%; in experiment [2], 16.2%; in experiment [3], -27.7% (active); in experiment [4], 9.58% (active); in experiment [5], 9.81% (active); in experiment [6] it was -5.37% (active). Moreover, the growth in experiment [7] is 46.9%; in experiment [8] it was 18.1%.

`C[C@H]1c2ccccc2CN1CCCOc1cc2c(cc1OCC1CC1)C1(CCCC1)C(N)=N2`: the growth in experiment [1] was 0.245% (active); in experiment [2], 78%; in experiment [3] it was 36.4%; in experiment [4] it was 15%; in experiment [5] it was 22.5%; in experiment [6], 7.48% (active). The growth in experiment [7] is -55.3% (active); in experiment [8] it was 49.6%.

Regarding `CCN1CCN(c2nc(NNC(=O)c3ccc(OC)cc3)nc(N3CCN(C(c4ccccc4)c4ccccc4)CC3)n2)CC1`, the growth in experiment [1] is 43.4%; in experiment [2], 81.1%; in experiment [3], 18.3%; in experiment [4] it was 32.4%; in experiment [5], 15.9%; in experiment [6], 20.8%. Further, the growth in experiment [7] was 21.3%; in experiment [8] it was 36.9%.

Take `CN1CCN(Cn2nc(-c3cc(Cl)cc(Cl)c3Cl)oc2=S)CC1`: the growth in experiment [1] was 98.9%; in experiment [2], 94.9%; in experiment [3] it was 88.9%; in experiment [4], 100%; in experiment [5] it was 97.5%; in experiment [6], 97.5%. Also, the growth in experiment [7] is 105%; in experiment [8] it was 94.2%.

As to `CC(=O)c1ccc(Nc2nccc(-c3ccc(Cl)cc3)n2)cc1`, the growth in experiment [1] is 80.2%; in experiment [2], 100%; in experiment [3], 104%; in experiment [4], 92.6%; in experiment [5] it was 76.8%; in experiment [6], 62.9%. The growth in experiment [7] is 114%; in experiment [8], 94.7%.

Turning to `COc1ccc(N2C(=O)/C(=C/C(Cl)=C/c3ccc([N+](=O)[O-])cc3)SC2=S)cc1`, the growth was -14.9% (active) in experiment [1]; -4.68% (active) in experiment [2]; -14.4% (active) in experiment [3]; -13.7% (active) in experiment [4]; 10.4% in experiment [5]; -60.4% (active) in experiment [6]. Further, the growth is -20.2% (active) in experiment [7] and -61.5% (active) in experiment [8].

For the compound `C#CCOc1ccc(C2=NN(C)C3N=C(Cl)c4ncn(C)c4N23)cc1OCC#C` (stereo not given), the growth in experiment [1] was 77.4%; in experiment [2], 99.6%; in experiment [3], 108%; in experiment [4], 93.6%; in experiment [5], 98.5%; in experiment [6] it was 93.3%. In addition, the values for the growth in experiment [7] and in experiment [8] were 104% and 102%, respectively.
